PubChem BioAssay AID463173 (ICCB-Longwood Screening Facility, Harvard Medical School, 2010)
The whole screen tested about 52,000 compounds, of which about 4,300 (8.3%) were called active. Cut-off read from the data, not from the text of the source: active = survival mostly below about 52% (no sharp cut-off); inactive = mostly above about 56%. The list comes from a sample in which actives are over-represented; it also holds similar structures and randomly drawn compounds.

test system: DeltatarO mutant; assay: S. aureus survival, RN4220 and DeltatarO strains – OD600, teichoic acid synthesis inhibitors, primary screen (AID 463173); settings: S. aureus RN4220 wild type/DeltatarO growth, OD600, 18 h, hits give low values, screened at 18.75 µg/mL (by protocol)

Compound | survival
CC(C)Oc1ccc(CNS(=O)(=O)c2ccc3c(c2)C(C)(C)C(=O)N3C)cc1 | 84% (inactive)
CCCCNc1nc2c(S(=O)(=O)c3ccc(Br)cc3)nnn2c2ccsc12 | 74% (inactive)
Cc1ccc(-c2nc3ncccc3o2)cc1NC(=O)c1ccc(-c2cccc(Cl)c2C)o1 | 56% (inactive)
CCOC(=O)c1cccc(NC(=O)c2cnn(-c3ccccc3)c2-n2cccc2)c1 | 80% (inactive)
Cc1ccc(NC(=O)CSc2nc(-c3ccco3)cc(C(F)(F)F)n2)cc1C | 33% (active)
O=C(Cc1ccccc1)Nc1c(C(=O)c2ccccc2)oc2ccccc12 | 3% (active)
COc1ccc(S(=O)(=O)N(CC(=O)NCCc2ccccc2)c2ccc(Cl)cc2)cc1 | 83% (inactive)
Cc1ccccc1Nc1c(-c2cccs2)nc2cccc(C)n12 | 63% (inactive)
COc1ccc(CNc2nc3ccccc3c3nc(-c4ccccc4)nn23)cc1 | 35% (active)
COc1ccc(-c2csc(C)n2)cc1 | 75% (inactive)
CCOC(=O)c1ccc(NS(=O)(=O)c2ccc(Br)s2)cc1 | 38% (active)
O=C(OCc1cc(=O)n2c3c(sc2n1)CCCC3)c1cccc(NC(=O)c2ccccc2F)c1 | 115% (inactive)
O=[N+]([O-])c1ccc(C(c2sc3nc(-c4ccco4)nn3c2O)N2CCN(c3cccc(Cl)c3)CC2)cc1 (stereo not drawn) | 47% (active)
Cc1ccccc1-c1noc(CSc2nc(-c3ccc(F)cc3)cc(=O)[nH]2)n1 | 37% (active)
CCc1ccc(NC(=O)CSc2nc3nccnc3c(=O)n2CCc2c[nH]c3ccccc23)cc1 | 88% (inactive)
CCCCOc1cccc(C(=O)N(Cc2sccc2C)C2CCS(=O)(=O)C2)c1 (stereo not drawn) | 73% (inactive)
COc1ccc(C2C=C(c3ccccc3)Nc3nc(NC(=O)/C=C/c4ccccc4Cl)nn32)cc1 (stereo not drawn) | 96% (inactive)
O=C(CN1C(=O)CC(c2ccco2)Sc2ccccc21)Nc1ccc(Br)cc1 (stereo not drawn) | 75% (inactive)
Cc1c(C(=O)N(Cc2cccc(F)c2)C2CCS(=O)(=O)C2)oc2cc(Br)ccc12 (stereo not drawn) | 63% (inactive)
Cc1ccccc1Cc1c(C)nc2nc(SCC(=O)NCCc3ccc(Cl)cc3)nn2c1C | 67% (inactive)

Compound | survival
O=C(NCc1ccc(Cl)cc1)C1CCN(C(=O)c2cnn(-c3ccccc3)c2-n2cccc2)CC1 | 65% (inactive)
CCc1nn2c(=O)cc(COC(=O)C(CC)c3ccccc3)nc2s1 (stereo not drawn) | 92% (inactive)
Cc1ccc2[nH]c(=O)c3cc(C(=O)NCCc4ccc(Cl)cc4)sc3c2c1 | 74% (inactive)
Cc1nc2ccn(Cc3ccco3)c(=O)c2cc1C(=O)NCc1ccc(Cl)cc1 | 47% (active)
Cc1ccc(OCC(=O)Nc2ccc3nc(SCc4ccccc4)sc3c2)cc1 | 81% (inactive)
COc1ccc(-n2nc(C(=O)N3CCN(c4ccc(F)cc4)CC3)c3c4ccccc4n(C)c3c2=O)cc1 | 69% (inactive)
CCN1C(=O)c2ccccc2Sc2ccc(NC(=O)Nc3ccc(Br)c(C)c3)cc21 | 71% (inactive)
Cc1cc(Cl)ccc1-n1c(CCC(=O)O)ccc1-c1cccs1 | 47% (active)
COc1ccc(N2CCN(c3cc(C)nc4nc(-c5ccc(C)cc5)nn34)CC2)cc1 | 53% (inactive)
COc1ccc(OC)c(NC(=O)CN2CCCN(Cc3ccccc3Cl)S2(=O)=O)c1 | 128% (inactive)
O=c1c2sc3ccccc3c2n(Cc2cccc(C(F)(F)F)c2)c(=O)n1Cc1ccc(F)cc1 | 114% (inactive)
Cc1cc(N2CCCCC2)nc2ccc(NC(=O)c3cccc(Cl)c3)cc12 | 0% (active)
CCCN(CCC)C(=O)CSc1nc2sc3c(c2c(=O)n1-c1ccccc1)CCN(C(C)=O)C3 | 178% (inactive)
Cc1ccc(N2CC(NC(=O)Cc3cccs3)CC2=O)cc1 (stereo not drawn) | 8% (active)
COc1ccc(-c2cc(C(=O)Nc3ccn(Cc4ccc(C)cc4)n3)no2)cc1OC | 57% (inactive)
CCCCN(CC)C(=O)Cn1c(=O)n(-c2ccc(OCC)cc2)c(=O)c2c3c(sc21)CCC3 | 78% (inactive)
CCN1C(C(=O)c2ccccc2)=C(OC(=O)c2ccc(Cl)cc2)c2ccccc2S1(=O)=O | 50% (inactive)
CC1(C)Oc2ccc(C(=O)Nc3ccccc3)cc2N(CC(=O)N2CCCC2)C1=O | 103% (inactive)
CC(NC(=O)c1ccc2c(c1)N(Cc1ccc(Cl)cc1)C(=O)c1ccccc1S2(=O)=O)c1ccccc1 (stereo not drawn) | 90% (inactive)
O=C(Nc1ccc(Cl)cc1)N1CCC(c2ccccc2)C1 (stereo not drawn) | 67% (inactive)

Compound | survival
COc1ccc(-c2cc(=O)oc3c4c(ccc23)OCN(Cc2ccccc2)C4)cc1 | 82% (inactive)
Cc1ccc(-c2cn3c(n2)sc2cc(C(=O)NC4CCCCC4)ccc23)cc1 | 68% (inactive)
COc1ccccc1C(=O)Nc1nc2nc(C)c(Cc3ccccc3)c(=O)n2[nH]1 | 111% (inactive)
CCCOC(=O)c1c(NC(=O)C(C)Sc2nc(-c3ccccc3)cc(C(F)(F)F)n2)sc(C(=O)N(C)C)c1C (stereo not drawn) | 132% (inactive)
CCOc1ccccc1N1CC(c2nc3ccccc3n2Cc2c(C)cc(C)cc2C)CC1=O (stereo not drawn) | 92% (inactive)
CCOc1cc2sc(N3CCC(C(=O)Nc4ccc(C(C)C)cc4)CC3)nc2cc1Br | 75% (inactive)
CCOC(=O)c1c(NC(=O)c2cc(-c3ccc(Cl)cc3)on2)sc2c1CCCC2 | 68% (inactive)
CCN(CC)CC(=O)Oc1ccc(NC2=NS(=O)(=O)c3ccccc32)cc1 | 96% (inactive)
COc1ccc(N2CCN(C(=O)c3cc4c(s3)-c3ccccc3OC4)CC2)cc1 | 114% (inactive)
Cc1cc(C)n(C2CC(=O)N(N(C)C)C2=O)n1 (stereo not drawn) | 92% (inactive)
COc1cc(C2C(C(=O)Nc3ccc(Cl)cc3)=C(C)Nc3nc(SC)nn32)cc(OC)c1OC (stereo not drawn) | 64% (inactive)
COC(=O)c1cc2oc3ccccc3c2n1Cc1cccc(C)c1 | 31% (active)
N#CC1=C(N)OC2=C(C(=O)CCC2)C1c1ccccc1C(F)(F)F (stereo not drawn) | 78% (inactive)
Cc1ccc(NC(=O)C2CCC(CNS(=O)(=O)c3cccc4nsnc34)CC2)c(Cl)c1 (stereo not drawn) | 47% (active)
Cc1ccc(CNC(=O)CCC(=O)N2Cc3ccccc3Oc3ncccc32)cc1 | 71% (inactive)
O=C(CSc1n[nH]c(-c2ccc(F)cc2)n1)N1CCN(c2ccc(F)cc2)CC1 | -5% (active)
COc1ccc(Cn2ccn(Cc3cccc(C)c3)c(=O)c2=O)cc1 | 109% (inactive)
Cc1ccc(NC(=O)[C@H](Cc2ccccc2)N2Cc3ccccc3C2=O)cc1F | 84% (inactive)
